# Measured values published in paper PMC5540273 (PLoS ONE, 2017).
# Like-named read-outs stand apart in the source and are kept apart here.
# Key:
# [1] = test system: T1, SNARK; settings: concentration: 1 μM, replicates: in singlicate; n = 1
# T1 construct: gene NUAK2
# [2] = test system: SNRK; settings: concentration: 1 μM, replicates: in singlicate; n = 1
# [3] = test system: SRC; settings: concentration: 1 μM, replicates: in singlicate; n = 1
# [4] = test system: SRMS; settings: concentration: 1 μM, replicates: in singlicate; n = 1
# [5] = test system: SRPK1; settings: concentration: 1 μM, replicates: in singlicate; n = 1
# [6] = test system: SRPK2; settings: concentration: 1 μM, replicates: in singlicate; n = 1
# [7] = test system: SRPK3; settings: concentration: 1 μM, replicates: in singlicate; n = 1
# [8] = test system: STK16; settings: concentration: 1 μM, replicates: in singlicate; n = 1
# [9] = test system: STK33; settings: concentration: 1 μM, replicates: in singlicate; n = 1
# [10] = test system: STK35; settings: concentration: 1 μM, replicates: in singlicate; n = 1
# [11] = test system: STK36; settings: concentration: 1 μM, replicates: in singlicate; n = 1
# [12] = test system: STK39; settings: concentration: 1 μM, replicates: in singlicate; n = 1
# [13] = test system: SYK; settings: n = 1
# [14] = test system: SgK110; settings: concentration: 1 μM, replicates: in singlicate; n = 1
# [15] = test system: T2, TAK1; settings: concentration: 1 μM, replicates: in singlicate; n = 1
# T2 construct: gene MAP3K7
# [16] = test system: TAOK1; settings: concentration: 1 μM, replicates: in singlicate; n = 1
# [17] = test system: TAOK2; settings: concentration: 1 μM, replicates: in singlicate; n = 1
# [18] = test system: TAOK3; settings: concentration: 1 μM, replicates: in singlicate; n = 1
# [19] = test system: TBK1; settings: concentration: 1 μM, replicates: in singlicate; n = 1
# [20] = test system: TEC; settings: concentration: 1 μM, replicates: in singlicate; n = 1
# [21] = concentration: 1 μM, replicates: in singlicate
# 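Further: KINOMEscan kinase panel screen.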
compound,measurement,setting,value
CS(=O)(=O)c1cccc(CNc2nc(Nc3ccc4c(c3)CCC(=O)N4)ncc2C(F)(F)F)c1,%Inh,[1],81%
same,%Inh,[2],0%
same,%Inh,[3],0%
same,%Inh,[4],0%
same,%Inh,[5],72%
same,%Inh,[6],0%
same,%Inh,[7],3%
same,%Inh,[8],93.2%
same,%Inh,[9],0%
same,%Inh,[10],0%
same,%Inh,[11],0%
same,%Inh,[12],0%
same,%Inh,[13]; [21],75%
same,%Inh,[14],0%
same,%Inh,[15],68%
same,%Inh,[16],0%
same,%Inh,[17],21%
same,%Inh,[18],0%
same,%Inh,[19],89%
same,%Inh,[20],0%
Cc1cccc(Nc2nc(N[C@H]3CCCC[C@H]3N)ncc2C(N)=O)c1.Cl [GSK986310],%Inh,[1],39%
same,%Inh,[2],11%
same,%Inh,[3],65%
same,%Inh,[4],0%
same,%Inh,[5],44%
same,%Inh,[6],0%
same,%Inh,[7],0%
same,%Inh,[8],24%
same,%Inh,[9],55%
same,%Inh,[10],28%
same,%Inh,[11],58%
same,%Inh,[12],12%
same,%Inh,[13]; 1 µM,99.4%
same,%Inh,[14],55%
same,%Inh,[15],90.3%
same,%Inh,[16],32%
same,%Inh,[17],0%
same,%Inh,[18],3%
same,%Inh,[19],17%
same,%Inh,[20],23%
Cn1cc(-c2ccc3c(c2)CCN3C(=O)Cc2cc(F)cc(C(F)(F)F)c2)c2c(N)ncnc21 [GSK2635225],%Inh,[1],10%
same,%Inh,[2],0%
same,%Inh,[3],29%
same,%Inh,[4],0%
same,%Inh,[5],18%
same,%Inh,[6],0%
same,%Inh,[7],2%
same,%Inh,[8],20%
same,%Inh,[9],0%
same,%Inh,[10],0%
same,%Inh,[11],19%
same,%Inh,[12],0%
same,%Inh,[13]; [21],27%
same,%Inh,[14],0%
same,%Inh,[15],39%
same,%Inh,[16],0%
same,%Inh,[17],0%
same,%Inh,[18],0%
same,%Inh,[19],21%
same,%Inh,[20],0%
Cn1cc(-c2cnc(N)c3c(-c4ccc5c(c4)CCN5C(=O)Cc4ccccc4)csc23)cn1 [GSK2593074],%Inh,[1],12%
same,%Inh,[2],0%
same,%Inh,[3],81%
same,%Inh,[4],55%
same,%Inh,[5],3%
same,%Inh,[6],0%
same,%Inh,[7],0%
same,%Inh,[8],24%
same,%Inh,[9],0%
same,%Inh,[10],4%
same,%Inh,[11],0%
same,%Inh,[12],0%
same,%Inh,[13]; [21],16%
same,%Inh,[14],8%
same,%Inh,[15],33%
same,%Inh,[16],0%
same,%Inh,[17],0%
same,%Inh,[18],0%
same,%Inh,[19],23%
same,%Inh,[20],14%
CC(=O)Nc1cn2nc(Oc3cccc(NC(=O)c4cccc(C(F)(F)F)c4)c3)ccc2n1,%Inh,[1],0%
same,%Inh,[2],0%
same,%Inh,[3],99.9%
same,%Inh,[4],11%
same,%Inh,[5],0%
same,%Inh,[6],22%
same,%Inh,[7],9%
same,%Inh,[8],10%
same,%Inh,[9],3%
same,%Inh,[10],1%
same,%Inh,[11],0%
same,%Inh,[12],15%
same,%Inh,[13]; [21],14%
same,%Inh,[14],0%
same,%Inh,[15],21%
same,%Inh,[16],0%
same,%Inh,[17],34%
same,%Inh,[18],0%
same,%Inh,[19],57%
same,%Inh,[20],18%
O=C1NC(=O)C(c2ccccc2Cl)=C1Nc1cccc(Cl)c1 [SB-342409],%Inh,[1],0%
same,%Inh,[2],11%
same,%Inh,[3],0%
same,%Inh,[4],0%
same,%Inh,[5],21%
same,%Inh,[6],0%
same,%Inh,[7],23%
same,%Inh,[8],13%
same,%Inh,[9],0%
same,%Inh,[10],6%
same,%Inh,[11],0%
same,%Inh,[12],9%
same,%Inh,[13]; [21],0%
same,%Inh,[14],0%
same,%Inh,[15],0%
same,%Inh,[16],0%
same,%Inh,[17],0%
same,%Inh,[18],11%
same,%Inh,[19],7%
same,%Inh,[20],13%
Nc1ncnc2scc(-c3ccc(NC(=O)Cc4cc(F)ccc4F)cc3)c12.O=C(O)C(F)(F)F [SB-731254-M],%Inh,[1],23%
same,%Inh,[2],11%
same,%Inh,[3],13%
same,%Inh,[4],30%
same,%Inh,[5],10%
same,%Inh,[6],25%
same,%Inh,[7],3%
same,%Inh,[8],1%
same,%Inh,[9],6%
same,%Inh,[10],0%
same,%Inh,[11],0%
same,%Inh,[12],8%
same,%Inh,[13]; [21],0%
same,%Inh,[14],11%
same,%Inh,[15],22%
same,%Inh,[16],11%
same,%Inh,[17],3%
same,%Inh,[18],0%
same,%Inh,[19],30%
same,%Inh,[20],1%
CC(C)c1nc(-c2ccc(F)c(NS(=O)(=O)c3c(F)cccc3F)c2)c(-c2ccnc(Nc3ccc(N4CCOCC4)nc3)n2)s1 [GSK1804250],%Inh,[1],17%
same,%Inh,[2],0%
same,%Inh,[3],100%
same,%Inh,[4],99.9%
same,%Inh,[5],54%
same,%Inh,[6],0%
same,%Inh,[7],18%
same,%Inh,[8],39%
same,%Inh,[9],8%
same,%Inh,[10],74%
same,%Inh,[11],100%
same,%Inh,[12],11%
same,%Inh,[13]; [21],46%
same,%Inh,[14],0%
same,%Inh,[15],46%
same,%Inh,[16],4%
same,%Inh,[17],0%
same,%Inh,[18],5%
same,%Inh,[19],6%
same,%Inh,[20],45%
Cl.Cl.NC(CNC(=O)c1cc(Br)c(-c2ccnc3[nH]ccc23)s1)c1ccccc1 (stereo not shown) [GSK1322949],%Inh,[1],74%
same,%Inh,[2],0%
same,%Inh,[3],0%
same,%Inh,[4],0%
same,%Inh,[5],80%
same,%Inh,[6],80%
same,%Inh,[7],83%
same,%Inh,[8],61%
same,%Inh,[9],53%
same,%Inh,[10],20%
same,%Inh,[11],0%
same,%Inh,[12],5%
same,%Inh,[13]; [21],27%
same,%Inh,[14],0%
same,%Inh,[15],36%
same,%Inh,[16],66%
same,%Inh,[17],3%
same,%Inh,[18],44%
same,%Inh,[19],20%
same,%Inh,[20],1%
CCNC(=O)/C=C/c1n[nH]c2cc(Sc3ccccc3C(=O)NC)ccc12,%Inh,[1],42%
same,%Inh,[2],5%
same,%Inh,[3],7%
same,%Inh,[4],7%
same,%Inh,[5],63%
same,%Inh,[6],0%
same,%Inh,[7],37%
same,%Inh,[8],10%
same,%Inh,[9],0%
same,%Inh,[10],48%
same,%Inh,[11],35%
same,%Inh,[12],0%
same,%Inh,[13]; [21],20%
same,%Inh,[14],15%
same,%Inh,[15],26%
same,%Inh,[16],0%
same,%Inh,[17],0%
same,%Inh,[18],8%
same,%Inh,[19],13%
same,%Inh,[20],0%
COC(=O)Nc1nc2cc(Oc3ccc(NC(=O)Nc4cccc(SC)c4)cc3)ccc2[nH]1.Cl [GW697999],%Inh,[1],7%
same,%Inh,[2],0%
same,%Inh,[3],61%
same,%Inh,[4],0%
same,%Inh,[5],38%
same,%Inh,[6],17%
same,%Inh,[7],0%
same,%Inh,[8],3%
same,%Inh,[9],0%
same,%Inh,[10],0%
same,%Inh,[11],8%
same,%Inh,[12],0%
same,%Inh,[13]; [21],23%
same,%Inh,[14],0%
same,%Inh,[15],36%
same,%Inh,[16],0%
same,%Inh,[17],0%
same,%Inh,[18],0%
same,%Inh,[19],0%
same,%Inh,[20],5%
